Assay outcomes as filed in PubChem BioAssay.
Hits are enriched below; roughly 7.5% of the tested compounds scored in any of these assays.
FLuc modulator = inhibits or activates purified firefly luciferase, miR-21 counter-screen | purified FLuc, Km substrates, luminescence inhibition | Potency, µM (highest dose often 57.5 µM), without a hit: top-dose activity change, negative = inhibition, most hits filed as inhibitors | actives 6.9% (n = 360,000);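 also: plate controls were vehicle for no effect and reference inhibitor for full effect; nearly all actives have a fitted effect of over 55% in size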
Target sequence (P08659 whole entry, looked up): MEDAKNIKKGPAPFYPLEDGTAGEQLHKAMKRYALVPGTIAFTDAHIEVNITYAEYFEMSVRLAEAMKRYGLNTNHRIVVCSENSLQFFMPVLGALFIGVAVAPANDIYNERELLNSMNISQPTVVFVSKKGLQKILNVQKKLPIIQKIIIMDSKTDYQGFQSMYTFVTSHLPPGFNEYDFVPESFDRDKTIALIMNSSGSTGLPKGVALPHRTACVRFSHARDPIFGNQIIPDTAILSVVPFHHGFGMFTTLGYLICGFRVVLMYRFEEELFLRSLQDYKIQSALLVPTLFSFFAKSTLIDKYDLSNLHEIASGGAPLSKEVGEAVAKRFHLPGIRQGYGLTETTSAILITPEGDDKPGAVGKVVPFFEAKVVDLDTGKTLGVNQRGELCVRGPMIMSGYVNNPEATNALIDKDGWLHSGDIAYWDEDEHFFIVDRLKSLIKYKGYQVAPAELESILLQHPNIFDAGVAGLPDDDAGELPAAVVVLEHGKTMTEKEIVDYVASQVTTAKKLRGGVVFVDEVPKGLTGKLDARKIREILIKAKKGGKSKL
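Purified P. pyralis luciferase (10nM final) with 10uM D-luciferin and 10uM ATP (Km levels) in 50mM Tris acetate pH 7.5, 10mM Mg acetate, 0.01% Tween-20, 0.05% BSA; qHTS 6-point titration, ~60 µM downward; luminescence read.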
ELG1 genotox = induces genotoxicity in HEK293T cells with luciferase-tagged ELG1; HEK293T ELG1-luciferase reporter, luminescence, 16 h; Potency, µM (highest dose often 46 µM), for the others: at the top dose activity change, positive = activation, hits mostly activators; actives 1.3% (n = 330,000); also: % of control where 0% means no effect; nearly all actives have a fitted effect of over 60% in size
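Quantitative HTS format in 1536-well plates. HEK293T ELG1-luciferase reporter cells receive test compound and are incubated 16 hr at 37 °C, 5% CO2; ONE-Glo added, 30 min room temperature, then luminescence read.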
SMN2 splice up = enhancers of SMN2 splice variant expression. HEK293 SMN2-luciferase splicing reporter, luminescence, 30-36 h. actives 2.8% (n = 210,000). Potency, µM (titrated, usually from 46.1 µM), without a hit: at the highest dose activity change, positive = activation, most hits filed as activators. AID 1458; also: % of control where 0% means no effect; nearly all actives have a fitted effect of over 55% in size
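HEK293 cells carry an SMN2 minigene-luciferase reporter in which exon 7 inclusion puts luciferase in frame. Cells were seeded at 2000 cells/well, attached for 10-12 hours, then exposed to compounds for 30-36 hours at 37C before ONE-Glo luminescence.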
Rab9 promoter act = activates the Rab9 promoter. Potency, µM (doses to about 9.22 µM), without a hit: at the top dose activation, negative = inhibition, actives largely listed as activators. Huh7 Rab9 promoter-luciferase reporter, luminescence, 24 h. AID 485297. actives 2.8% (n = 320,000); also: % of control where 0% means no effect; nearly all actives have a fitted effect of over 60% in size
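Huh7 cells stably carrying a Rab9 promoter-luciferase reporter, 1500 cells per well in OP-MEM I with 10% FBS, treated with compound 24 hours at 37C. Luciferase activity read by luminescence after 10 minutes with Amplite reagent.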
NPC1 prom act = activators of NPC1 promoter; Potency, µM (series often up to 9.22 µM), without a hit: top-dose activation, hits mostly activators; actives 2.4% (n = 320,000); Huh7 NPC1 promoter luciferase reporter, 24 h; also: % of control where 0% means no effect; nearly all actives have a fitted effect of over 60% in size
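Readout is luciferase luminescence, reflecting NPC1 promoter activation in stably transfected Huh7 cells after 24 h compound exposure at 37 °C in reduced-serum medium with 10% FBS.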
The depositor's hits bear a star; ? = inconclusive; nt = no result shown. Calls follow the shape of the dose curve; as a rule, active = well fitted curve in the direction sought with a large enough effect; inconclusive = small, poorly fitted or top-dose-only effect, or another doubt; inactive = no such curve, though single readings can be large; an effect the other way counts as inactive or inconclusive. Potency is read from the fitted curve at half-maximal effect.

SMILES	FLuc modulator	ELG1 genotox	SMN2 splice up	Rab9 promoter act	NPC1 prom act
CC(=O)Nc1cccc(C(=O)OCC(=O)c2ccccc2Cl)c1	?	?	22.3%	0.794µM*	3.55µM*
O=C(CCn1nnc(-c2cccs2)n1)NCc1ccccc1Cl	0.2%	-0.4%	28.3%	5.1%	0.1%
CC(Cc1cccs1)NC(=S)Nc1ccccc1 (centres undefined)	-16.4%	1.5%	-28.0%	-8.7%	2.1%
COc1ccc2nc(C)cc(SCC(=O)O)c2c1	4.8%	0.7%	1.7%	-6.0%	-3.0%
Cc1cc(=O)n(CNC(=O)c2ccccc2)c(=S)[nH]1	3.1%	3.5%	-4.8%	-1.9%	-4.0%
COc1ccc(C(=O)NC(=S)NNC(=O)c2ccco2)cc1	0.4%	2.8%	nt	-1.6%	-3.0%
Cn1c(SCC(=O)NC2CC2)nnc1-c1cccs1	?	26.1%	nt	3.98µM*	3.98µM*
O=C(NCc1ccncc1)c1cn(-c2ccccc2)nc1-c1cccnc1	?	0.6%	-4.4%	-1.1%	-3.9%
COc1ccc(C(=O)OCc2cc(=O)n3c(C)csc3n2)cc1F	?	?	nt	2.24µM*	3.98µM*
CC(C)(C)c1csc(NC(=O)c2cccnc2)n1	?	-2.1%	nt	0.2%	-2.4%
O=C(Nc1ccccc1C(=O)NCCCN1CCOCC1)c1cccc([N+](=O)[O-])c1	-1.8%	-4.4%	nt	-1.3%	2.3%
O=C(NC(=S)Nc1ccccn1)c1cccc([N+](=O)[O-])c1	23.9µM*	?	nt	1.58µM*	1.26µM*
O=C(O)CN1C(=O)/C(=C/c2cccc(Cl)c2)Oc2ccccc21	13.5µM*	-1.2%	nt	3.3%	-4.8%
O=C(NC(=S)Nc1ccc(Cl)cc1)c1ccccc1	10.7µM*	21.8%	nt	?	?
Cc1ccc(C)c(-c2nc3ccc(N)cc3[nH]2)c1	?	?	15.6%	-1.3%	-2.6%
Clc1ccc(-c2ccccc2)cn1	-13.7%	4.9%	nt	-1.1%	-1.0%
N=c1oc2cc(O)ccc2cc1C(=O)Nc1nc2ccccc2s1	0.19µM*	6.51µM*	0.1%	3.16µM*	3.98µM*
CCN(CC)CC(C)CNC(=O)c1cc(-c2ccc(Br)s2)nc2ccccc12 (centres undefined)	0.3%	nt	-4.9%	nt	nt
COCc1c(C(=O)Nc2nc(C)cs2)oc2ccccc12	?	-0.7%	14.5%	0.8%	-1.4%
COc1ccccc1-c1ncnn1-c1sc2c(c1C#N)CCCCC2	1.51µM*	nt	-4.7%	nt	nt
O=C(Nc1ccccc1)ON=C1CCCC1	23.9µM*	?	20µM*	?	26.2%
CSc1ncnc2c1cnn2-c1ccc(C)cc1C	?	12.0%	-21.6%	?	22.0%
COc1cc(/C=N/Nc2nn3cnnc3c3ccccc23)ccc1O	2.69µM*	0.8%	10.0%	7.8%	13.6%
CCOc1ccc2nc(NC(=O)Nc3cccs3)sc2c1	0.757µM*	2.59µM*	2.82µM*	1.58µM*	?
CCc1cc(OCCCSc2nc(C)cc(=O)[nH]2)ccc1Cl	-0.9%	-5.9%	-46.9%	-0.4%	-3.9%
SMILES	FLuc modulator	ELG1 genotox	SMN2 splice up	Rab9 promoter act	NPC1 prom act
Cc1cc(/C=C2/C(=N)N3C(=NC2=O)SN=C3S(C)(=O)=O)c(C)n1-c1ccc(F)cc1	1.51µM*	?	?	13.8%	29.5%
CC(=O)c1cccc(NC(=O)c2cc(C(C)C)on2)c1	6.75µM*	9.2µM*	?	4.47µM*	0.631µM*
Cc1cccc(NC(=O)CSc2nnc(-c3ccccc3C)o2)c1	0.3%	?	12.6µM*	3.98µM*	?
COc1ccc(N2CCn3c2nc2c3c(=O)n(CCCc3ccccc3)c(=O)n2C)c(OC)c1	0.1%	-12.3%	-59.7%	-19.5%	-27.4%
CN1\C(=C/C=C/C=C/C=[N+](C)C)C(C)(C)c2ccccc21	8.49µM*	-2.3%	-26.1%	-8.1%	-16.4%
C/C(=N\OC(=O)c1c(-c2ccccc2Cl)noc1C)c1nccs1	5.0%	-2.0%	nt	-0.4%	-1.4%
O=C(CN(C(=O)CCC(=O)Nc1ccccn1)c1ccc2c(c1)OCO2)NCc1ccco1	-3.4%	5.3%	-2.2%	10.3%	1.9%
N/C(=N\OC(=O)CCc1ccccc1)c1ccccc1Cl	23.9µM*	?	9.0%	27.8%	6.7%
Cc1cc2ccccc2n2c(SCC(=O)NCC3CCCO3)nnc12 (centres undefined)	2.6%	-4.0%	-2.8%	-4.9%	-11.4%
Cc1cc(/C=N/NC(=O)C(O)(c2ccccc2)c2ccccc2)c(C)n1-c1ccccc1	?	-3.0%	?	-1.1%	-3.7%
Cc1ccc(C(=O)/C=C2/NC(=O)CS2)cc1	6.75µM*	16.6%	20µM*	?	24.6%
COc1ccc(CNC(=O)/C(C)=C\C(=O)O)cc1	-4.3%	-10.5%	-34.3%	-3.5%	-0.8%
CN1CCN(C(=O)CN(C2CCCCC2)S(=O)(=O)c2ccccc2)CC1	-1.0%	0.2%	nt	0.0%	-2.0%
O=C(O)c1cccc(N2C(=O)c3ccc(Oc4ccc(Cl)cc4)cc3C2=O)c1	7.57µM*	-0.4%	nt	5.0%	-3.7%
O=c1c2ccccc2cnn1-c1ccc(Br)cc1	3.38µM*	?	2.82µM*	1.58µM*	0.708µM*
Cc1cccn2cc(-c3c[nH]c4ccccc34)nc12	19µM*	?	12.6µM*	?	?
COc1ccc(Cn2c(C(=O)O)c(CNCc3ccc(C)o3)c3ccc(OC)cc32)cc1	-1.5%	nt	nt	nt	nt
O=C(NC[C@H](O)c1ccccc1)c1ccccc1	nt	nt	14.1µM*	nt	nt
